# SMN2 splice enh = SMN2 splice variant enhancement. HEK293 SMN2-luciferase splicing reporter, luminescence, 30-36 h. AID 1458. Potency, µM (series often up to 46.1 µM), most hits filed as activators. 210,000 compounds, 2.8% hits; further: nearly all actives have a fitted effect of over 55% in size
#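 HEK293 cells carry an SMN2 minigene-luciferase reporter in which exon 7 inclusion puts luciferase in frame. Cells were seeded at 2000 cells/well, attached for 10-12 hours, then exposed to compounds for 30-36 hours at 37C before ONE-Glo luminescence.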
# ELG1 genotoxic = inducers of genotoxicity in HEK293T ELG1-luciferase cells; HEK293T ELG1-luciferase reporter, luminescence, 16 h; Potency, µM (series often up to 46 µM), most hits filed as activators; 330,000 compounds, 1.3% hits; further: nearly all actives have a fitted effect of over 60% in size
#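 16 hr compound incubation (37 °C, 5% CO2) of HEK293T cells carrying luciferase-tagged ELG1; luciferase then measured by ONE-Glo luminescence after 30 min at RT.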
# ELG1 DNA repair = ELG1-dependent DNA repair inhibition; HEK293T ELG1-luciferase reporter, luminescence, 16 h; DNA damage induced by 5-fluorouridine; Potency, µM (series often up to 46.1 µM), usual class: inhibitors; 330,000 compounds, 2.3% hits; AID 504467; further: nearly all actives have a fitted effect of over 55% in size
#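 Reporter activity after DNA damage by 5-fluorouridine is monitored. Compound-treated cells incubate 16 hr at 37 °C, then ONE-Glo is added for 30 min before luminescence reading.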
# FLuc modulator = firefly luciferase modulation, counter-screen for miR-21 project; 360,000 compounds, 6.9% hits; Potency, µM (highest dose often 57.5 µM), hits mostly inhibitors; P08659; purified FLuc, Km substrates, luminescence inhibition; further: nearly all actives have a fitted effect of over 55% in size
# Target sequence (P08659 whole entry, looked up): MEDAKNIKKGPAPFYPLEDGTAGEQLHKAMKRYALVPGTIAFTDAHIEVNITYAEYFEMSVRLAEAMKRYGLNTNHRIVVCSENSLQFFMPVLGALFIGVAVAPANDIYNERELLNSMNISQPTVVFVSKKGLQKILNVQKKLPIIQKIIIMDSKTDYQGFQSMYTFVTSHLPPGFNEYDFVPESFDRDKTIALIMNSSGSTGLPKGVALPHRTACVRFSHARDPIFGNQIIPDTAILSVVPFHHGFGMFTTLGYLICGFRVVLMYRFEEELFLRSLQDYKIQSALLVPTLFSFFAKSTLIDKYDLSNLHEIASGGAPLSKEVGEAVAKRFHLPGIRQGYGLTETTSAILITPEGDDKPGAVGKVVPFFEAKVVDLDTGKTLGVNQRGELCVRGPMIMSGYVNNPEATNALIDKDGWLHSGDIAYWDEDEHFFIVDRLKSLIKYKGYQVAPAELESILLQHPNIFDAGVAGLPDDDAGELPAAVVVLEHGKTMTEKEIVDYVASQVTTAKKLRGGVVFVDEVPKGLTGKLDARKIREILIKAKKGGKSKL
#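 Purified P. pyralis luciferase (10nM final) with 10uM D-luciferin and 10uM ATP (Km levels) in 50mM Tris acetate pH 7.5, 10mM Mg acetate, 0.01% Tween-20, 0.05% BSA; qHTS 6-point titration, ~60 µM downward; luminescence read.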
# NPC1 prom act = activates the NPC1 promoter; Huh7 NPC1 promoter luciferase reporter, 24 h; Potency, µM (top dose mostly 9.22 µM), hits mostly activators; 320,000 compounds, 2.4% hits; further: nearly all actives have a fitted effect of over 60% in size
#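 Readout is luciferase luminescence, reflecting NPC1 promoter activation in stably transfected Huh7 cells after 24 h compound exposure at 37 °C in reduced-serum medium with 10% FBS.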
# Rab9 prom act = activators of Rab9 promoter | Huh7 Rab9 promoter-luciferase reporter, luminescence, 24 h | Potency, µM (titrated, usually from 9.22 µM), most hits filed as activators | 320,000 compounds, 2.8% hits; further: nearly all actives have a fitted effect of over 60% in size
#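 Cells were plated at 1500 per well in reduced-serum medium with 10% FBS and left 2 h. Compound in DMSO was then added for 24 h at 37 °C. Reporter signal was read by luminescence after 10 min with luciferase detection reagent.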
# Numbers stand for hits; i = inactive; ? = inconclusive; nt = not tested or not shown; [ ] = another dose, or the depositor's remark. This is a sample that favours compounds with a hit; in the whole collection about 9.4% have one here. The call rests on the fitted dose curve; in most records, active means well fitted curve in the direction sought with a large enough effect; inconclusive means small, poorly fitted or top-dose-only effect, or another doubt; inactive means no such curve, though single readings can be large; an effect the other way counts as inactive or inconclusive.
SMILES,SMN2 splice enh,ELG1 genotoxic,ELG1 DNA repair,FLuc modulator,NPC1 prom act,Rab9 prom act
CCOc1cc(C(=O)Nc2cccnc2)cc(OCC)c1OCC,nt,i,i,i,i,i
Cc1sc2nc(-c3ccccn3)[nH]c(=O)c2c1-c1ccccc1,i,?,i,11µM,i,i
Cc1ccc2cccc(OCCOCCOc3ccccc3Br)c2n1,i,i,i,i,i,i
Cc1ccc(C)c(C2=NNC(=NCc3ccccc3)SC2)c1,i,i,?,i,i,i
CC(=O)N1c2ccc(S(=O)(=O)N3CCC(C(=O)N4CCN(c5ccc(Cl)cc5)CC4)CC3)cc2CC1C (stereo not drawn),nt,i,i,i,i,i
O=C(CSc1nc2ccccc2nc1SCC(=O)N1CCCCC1)N1CCCCC1,nt,i,16.4µM,i,i,i
CCOc1ccccc1NC(=O)CSc1nnc(CC)c(CC)n1,nt,nt,nt,i,nt,nt
Cc1ccc(NC(=O)C2Cc3ccccc3O/C2=N\O)cc1C (stereo not drawn),nt,?,?,i,i,?
CCOC(=O)N1N=C(c2ccc(C)cc2)CC1(O)C(F)(F)F (stereo not drawn),i,?,?,5.4µM,0.89µM,0.71µM
O=C(c1ccccc1)[C@H]1[C@H](c2ccccc2)[C@@]2(N=C(c3ccccc3)OC2=O)C2c3ccccc3C=NN21 (stereo partly drawn),?,i,?,?,3.98µM,4.47µM
Cc1ccc2c(C)nc(Nc3nc(CSc4nnnn4-c4ccccc4)cc(=O)[nH]3)nc2c1,i,i,8.2µM,i,i,i
Cc1ccccc1-n1nc(CSc2nc3ccccc3[nH]2)c(-c2ccccc2)c1N,nt,i,?,i,i,i
COc1ccc(N/C=C\C(=O)c2ccc3c(c2)OCO3)cc1OC,i,?,?,1.7µM,i,i
CCCCn1c(Oc2cccc(C(=O)OC)c2)nc2c1c(=O)n(C)c(=O)n2C,nt,nt,nt,i,nt,nt
COc1ccc(OC)c(-c2noc(N3CCN(c4cc(C)ccc4C)CC3)n2)c1,nt,nt,nt,i,nt,nt
Cc1ccc(NC(=S)/N=C(\N)Nc2nc(C)c3cc(C)ccc3n2)c(C)c1,i,i,?,i,i,i
COc1cc(C(=O)Nc2ccc(-n3cnnn3)c(C)c2)cc(OC)c1OC,i,i,i,?,i,i
CCOC(=O)c1c(NC(=O)COC(=O)c2ccccc2NC)sc(C(=O)N(C)C)c1C,nt,i,18µM,i,i,i
COc1ccc(NC(=O)CSc2nc3ccccc3c(=O)[nH]2)cc1S(N)(=O)=O,nt,i,i,19µM,i,i
O=C(CNc1cccc(S(=O)(=O)N2CCCC2)c1)Nc1cccc(C(F)(F)F)c1,nt,i,9.2µM,nt,nt,nt
O=C(CCCCn1c(=O)c2ccccc2n(Cc2ccccc2Cl)c1=O)NCc1ccc2c(c1)OCO2,i,nt,nt,i,nt,nt
O=C1NC(=O)/C(=C\c2ccccc2OCc2ccccc2)S1,i,i,?,27µM,i,i
COc1ccccc1C(=O)NNC(=O)c1ccc(C)cc1,nt,?,?,15µM,i,?
C/C(=N\NC(=O)c1ccc(O)cc1O)c1cccnc1,nt,i,?,9.53µM,i,?
CNC(=O)c1ccc(-c2ccc(F)cc2)s1,?,18µM,?,9.5µM,?,?
SMILES,SMN2 splice enh,ELG1 genotoxic,ELG1 DNA repair,FLuc modulator,NPC1 prom act,Rab9 prom act
Cc1cc(OCCCSc2nc(-c3ccc(C(C)(C)C)cc3)nc3cc(=O)[nH]n23)ccc1Cl,nt,nt,nt,i,nt,nt
CCOC(=O)C1(Cc2cccc(OC)c2)CCCN(C(=O)CCc2cccnc2)C1 (stereo not drawn),nt,?,?,16.9µM,i,?
Cc1cc(=O)[nH]c(N/N=C/c2ccc([N+](=O)[O-])cc2)n1,i,i,i,i,i,i
COc1ccc(-n2nc(C(=O)NCC(=O)N3CCOCC3)c3ccccc3c2=O)cc1OC,nt,i,i,24µM,i,i
O=C(Nc1cc2c3c(c1)CC(=O)N3CCC2)c1ccc(Cl)cc1,nt,?,?,15µM,i,i
CCCOc1ccc(C(=O)Nc2ccc(N(C)C)cc2)cc1,i,5.62µM,?,0.757µM,i,?
O=C1c2nc3cc(-c4ccccc4)[nH]n3c(=O)c2CN1Cc1ccccc1,nt,i,i,i,i,i
CCOc1ccc(CCNC(=O)CCc2c(C)nc3c4c(C)cc(C)nc4nn3c2C)cc1,i,nt,nt,i,nt,nt
Cc1cccc(Oc2ccc(NC(=O)c3ccccc3C(=O)O)cc2)c1,nt,i,i,21µM,i,i
COc1ccc(-c2onc(C)c2-c2cscn2)c(O)c1,i,i,i,i,i,i
Cc1ccc(C(=O)COC(=O)c2ccc(Cl)c(N)c2)s1,nt,i,?,1.3µM,?,3.2µM
Cc1cc(C)c(NC(=O)c2cc(CN3CCOCC3)on2)c(C)c1,nt,nt,nt,i,nt,nt
COc1ccc(Cl)cc1NC(=O)c1cc(S(=O)(=O)NC2CCCCCC2)ccc1F,nt,nt,nt,i,nt,nt
COc1ccc(-c2cc(C(C)=O)c(C)n2CCC(=O)Nc2cccc(C)c2C)cc1,nt,nt,nt,i,nt,nt
COc1cc(/C=C2\SC(=S)N(NC(=O)c3cccc(O)c3)C2=O)ccc1O,nt,i,i,11µM,i,i
CCn1cc(C(=O)NCCN(CC(C)C)CC(C)C)c(=O)c2cc(S(=O)(=O)N(C)C3CCCCC3)ccc21,i,nt,nt,i,nt,nt
Cc1[nH]c2ccccc2c1C(=O)CSC(=S)N(C)C1CCCCC1,i,i,?,15µM,i,i
Cc1c(C)c2ccc(OCC(=O)Nc3ccccn3)cc2oc1=O,nt,0.46µM,?,0.34µM,0.89µM,3.5µM
Cc1nc(NC(=O)c2cc3ccccc3o2)sc1C,nt,0.651µM,?,1.07µM,i,?
COc1ccc(NC(=O)N(Cc2cccs2)Cc2cc3cc4c(cc3[nH]c2=O)OCO4)cc1,i,i,20.6µM,?,i,i
O=C(O)c1cc2c(s1)-c1ccccc1OC2,i,i,i,i,i,i
COc1cc(C)c(CC/C(C)=C/C=C/C(C)=O)c(C)c1C,i,nt,nt,nt,nt,nt
O=C(c1cccs1)c1coc2ccc(O)cc12,i,?,?,?,i,i
c1ccc2c(c1)CCN(c1ncnc3c1[nH]c1ccccc13)C2,nt,i,9.2µM,i,i,i
CC(C)C(NC(=O)c1ccccc1)C(=O)OCC(=O)N1CCCCC1 (stereo not drawn),nt,i,i,i,i,i
SMILES,SMN2 splice enh,ELG1 genotoxic,ELG1 DNA repair,FLuc modulator,NPC1 prom act,Rab9 prom act
CCCCN(CCCC)C(=S)N/N=C/c1c(C)[nH]n(-c2ccccc2)c1=O,i,i,?,i,i,i
Cc1ccc(Cn2c(=O)c3cccnc3n(Cc3ccc(F)cc3)c2=O)cc1,i,nt,nt,i,nt,nt
CSc1ccccc1-c1nnc(-c2ccc(C)cc2)o1,10µM,?,?,1.5µM,?,?
CC(C)(C)c1ccc(/C=C/C(=O)N2CCc3ccccc3C2)cc1,i,i,i,?,i,i
O=C(NCc1ccccc1)c1cc2ccccc2oc1=O,nt,?,?,15µM,i,i
COc1ccc(/C=N/NC(=O)c2cnccn2)cc1O,i,?,?,12µM,i,i
CCOC(=O)c1c(NC(=O)CSc2cn(CCNC(=O)c3c(F)cccc3F)c3ccccc23)sc2c1CCC2,i,nt,nt,i,nt,nt
COc1ccc(NC(=O)Nc2cccs2)cc1Cl,nt,?,?,8.49µM,?,?
Cc1cc(C(=O)CN2CC(C)OC(C)C2)c(C)n1-c1ccccc1 (stereo not drawn),?,21µM,?,?,?,?
O=C(N/N=C/c1ccccc1)C(=O)N/N=C/c1ccccc1,nt,i,i,i,i,i

# Source: PubChem BioAssay (National Center for Advancing Translational Sciences (NCATS))
